Records with an inconclusive call do not appear. The source made the active and inactive calls. Unless noted, calls come from the whole dose curve; as a rule, active = well fitted curve in the direction sought with a large enough effect; inconclusive = small, poorly fitted or top-dose-only effect, or another doubt; inactive = no such curve, though single readings can be large; an effect the other way counts as inactive or inconclusive.
Legend:
[1] = AP1 Signaling Pathway (AID 357; active = well fitted curve in either direction with a large enough effect, not every such curve was filed as active;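 note: ME-180 reporter cells stimulated with EGF at its EC50 level; % is set by controls: 0 for no effect and ±100 for the full control effect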)
How it was run: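 Beta-lactamase reporter under AP-1 response element, ME-180 background. Stimulus: EC50 EGF. Compound exposure 5 h, 37 °C. Detection: CCF4, 2.5 h RT, 460/530 nm. Values: AC50 from titration.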

[2] = molecular target: Cytochrome P450 1A2 (Homo sapiens) (UniProt P05177); assay: p450-cyp1a2 (AID 410; calls by dose curve; note: potency is the fitted concentration of half-maximal effect;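 for activity change, negative = inhibition: -100% = full effect of reference inhibitor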)
Chain of Cytochrome P450 1A2 (Homo sapiens) (P05177 whole entry, looked up): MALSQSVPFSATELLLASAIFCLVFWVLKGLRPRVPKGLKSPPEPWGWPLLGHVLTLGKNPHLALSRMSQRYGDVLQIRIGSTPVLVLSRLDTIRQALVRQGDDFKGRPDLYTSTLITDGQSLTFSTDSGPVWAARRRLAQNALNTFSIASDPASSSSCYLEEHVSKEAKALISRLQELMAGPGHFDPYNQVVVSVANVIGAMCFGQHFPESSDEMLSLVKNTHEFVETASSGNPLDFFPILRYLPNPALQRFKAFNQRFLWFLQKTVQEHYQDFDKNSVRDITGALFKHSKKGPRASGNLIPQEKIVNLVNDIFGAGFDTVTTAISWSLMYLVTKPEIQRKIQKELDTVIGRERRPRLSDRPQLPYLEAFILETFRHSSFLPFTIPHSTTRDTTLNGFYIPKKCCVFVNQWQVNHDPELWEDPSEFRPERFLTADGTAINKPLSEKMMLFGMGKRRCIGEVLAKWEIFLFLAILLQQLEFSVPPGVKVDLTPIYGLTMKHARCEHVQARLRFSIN
How it was run: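 Luminescent demethylation readout: Luciferin-ME (100uM, equal to Km) turned over by 20nM CYP1A2 for 60 min at room temperature after NADPH regeneration addition, following 10 min compound preincubation. Normalization used 57 uM furafylline as full inhibition.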

[3] = NFAT Signaling Pathway (AID 444; active = well fitted curve in either direction with a large enough effect, not every such curve was filed as active;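 note: carbachol stimulus at about its EC50 of 1 µM final; % is set by controls: 0 for no effect and ±100 for the full control effect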); details: Jurkat NFAT-bla M1, carbachol, beta-lactamase ratio, 5 h; at 17.2 µM (top of the series) unless noted
How it was run: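 Jurkat cells carrying an NFAT-driven β-lactamase reporter and co-transfected muscarinic M1 receptor were treated with compound plus carbachol (1 uM final, an EC50 level) for 5 h at 37 °C. CCF4 loading followed for 1 h at RT; 460/530 nm ratio gave %activity.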

[4] = Stat Signaling Pathway (AID 446; active = well fitted curve in either direction with a large enough effect, not every such curve was filed as active;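 note: ME-180 cervical cancer cells given 40 pM IL-6 alongside compound; SIE-controlled beta-lactamase reporter measured as 460/530 nm FRET emission ratio; % is set by controls: 0 for no effect and ±100 for the full control effect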)
How it was run: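 Overnight-plated ME-180 cells bearing a STAT Inducible Element beta-lactamase reporter; 5 h co-exposure to compound and 40 pM IL-6; values normalized to 300 pM IL-6 and 125 nM JAK inhibitor controls.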

[5] = molecular target: Glucocorticoid receptor (Homo sapiens) (UniProt P04150); assay: GR-GFP Redistribution (AID 450;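 active = compounds whose dose series gives a full or clear partial fitted curve of increased nuclear translocation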; note: potency is the fitted concentration of half-maximal effect); details: U2OS GR-GFP nuclear translocation, laser cytometry, 2 h
Chain of Glucocorticoid receptor (Homo sapiens) (P04150 whole entry, looked up, the tested form may be a part): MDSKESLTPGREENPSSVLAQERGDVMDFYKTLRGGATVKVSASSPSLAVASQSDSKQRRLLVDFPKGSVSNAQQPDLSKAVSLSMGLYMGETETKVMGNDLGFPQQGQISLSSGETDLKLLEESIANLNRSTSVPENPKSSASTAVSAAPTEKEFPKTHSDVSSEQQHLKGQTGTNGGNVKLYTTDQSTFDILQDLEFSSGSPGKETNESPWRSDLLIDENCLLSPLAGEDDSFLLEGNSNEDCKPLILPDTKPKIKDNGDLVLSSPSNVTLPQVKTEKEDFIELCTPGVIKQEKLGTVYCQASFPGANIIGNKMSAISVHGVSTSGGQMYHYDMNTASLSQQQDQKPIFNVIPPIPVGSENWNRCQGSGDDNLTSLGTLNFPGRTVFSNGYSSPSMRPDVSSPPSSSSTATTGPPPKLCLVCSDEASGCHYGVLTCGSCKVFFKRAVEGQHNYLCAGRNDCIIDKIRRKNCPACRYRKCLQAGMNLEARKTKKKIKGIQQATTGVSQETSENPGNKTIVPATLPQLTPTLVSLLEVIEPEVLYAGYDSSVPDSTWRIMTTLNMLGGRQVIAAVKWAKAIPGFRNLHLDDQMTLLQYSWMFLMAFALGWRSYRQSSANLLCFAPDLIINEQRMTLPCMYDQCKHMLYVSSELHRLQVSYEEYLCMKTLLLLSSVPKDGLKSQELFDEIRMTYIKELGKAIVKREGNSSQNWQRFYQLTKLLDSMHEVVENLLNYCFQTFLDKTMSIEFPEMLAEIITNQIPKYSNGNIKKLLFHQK

[6] = molecular target: Glucocorticoid receptor (Homo sapiens) (UniProt P04150); assay: GR-EFC Redistribution (AID 451; calls by dose curve; note: potency is the fitted concentration of half-maximal effect); details: CHO-K1 GR-EFC translocation, beta-gal luminescence, 2 h
How it was run: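 CHO-K1 cells stably expressing nuclear-localized β-gal enzyme acceptor and GR fused C-terminally to the enzyme donor fragment; ligand-driven nuclear translocation restores β-gal by complementation. Compounds titrated up to 46 uM final, 2 h at 37 °C; luminescence read.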

[7] = molecular target: Mitogen-activated protein kinase 10 (Mus musculus) (UniProt Q61831); assay: JNK3 AlphaScreen Assay (AID 530; active = well fitted curve in either direction with a large enough effect, not every such curve was filed as active;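 note: kinase came from lysate of stimulated human HepG2 cells; signal reports phosphorylation of biotinylated GST-cJun 1-79 at Ser73 with 10 µM ATP; % is set by controls: 0 for no effect and ±100 for the full control effect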)
How it was run: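 Phosphorylation of biotinylated GST-cJun(1-79) at Ser73 is measured by AlphaScreen proximity luminescence. Enzyme is JNK3 in HepG2 lysates activated with interleukin-1beta and tumor necrosis factor alpha; ATP is 10 uM final.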

[8] = molecular target: 3',5'-cyclic-AMP phosphodiesterase 4B (Homo sapiens) (UniProt Q07343); assay: qHTS Assay for Inhibitors of PDE-IV (AID 607; active = well fitted activation curve with a large enough effect in the main read-out, with a control signal flat, not every such curve was filed as active; note: % of control where 0% means no effect)
Chain of 3',5'-cyclic-AMP phosphodiesterase 4B (Homo sapiens) (Q07343 whole entry, looked up): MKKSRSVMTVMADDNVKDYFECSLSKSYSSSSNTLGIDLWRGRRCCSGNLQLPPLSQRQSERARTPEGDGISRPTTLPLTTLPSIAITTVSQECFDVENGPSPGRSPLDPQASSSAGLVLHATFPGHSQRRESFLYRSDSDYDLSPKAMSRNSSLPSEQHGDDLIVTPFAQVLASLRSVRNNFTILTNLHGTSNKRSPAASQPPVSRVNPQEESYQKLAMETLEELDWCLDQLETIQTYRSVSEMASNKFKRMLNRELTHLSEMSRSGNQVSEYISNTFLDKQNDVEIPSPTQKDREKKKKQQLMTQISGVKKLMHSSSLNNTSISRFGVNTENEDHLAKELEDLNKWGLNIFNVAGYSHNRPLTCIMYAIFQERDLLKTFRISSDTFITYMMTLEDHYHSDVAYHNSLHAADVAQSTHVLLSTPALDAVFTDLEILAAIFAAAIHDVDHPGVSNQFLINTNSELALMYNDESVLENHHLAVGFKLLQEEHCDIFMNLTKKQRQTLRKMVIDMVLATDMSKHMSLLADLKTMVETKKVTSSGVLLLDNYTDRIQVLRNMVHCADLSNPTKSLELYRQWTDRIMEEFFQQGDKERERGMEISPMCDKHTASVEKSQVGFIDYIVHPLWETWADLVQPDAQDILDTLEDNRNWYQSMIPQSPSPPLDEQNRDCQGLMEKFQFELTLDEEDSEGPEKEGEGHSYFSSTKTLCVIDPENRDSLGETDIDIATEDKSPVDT
How it was run: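 Live HEK293 cells with a modified cyclic nucleotide-gated (CNG) channel report intracellular cAMP via membrane-potential dye fluorescence (ex 535/em 590 nm). Endogenous PDE-IV was targeted. Compounds were tested at up to 22.9 uM final; RO 20-1724 100 uM served as control.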

[9] = qHTS Assay for Lipid Storage Modulators (AID 1519; calls by dose curve); details: Drosophila S3 cells, BODIPY lipid droplet/cell ratio, laser cytometry, cells loaded with oleic acid; for activity change, negative = inhibition: at 25.7 µM (top of the series)
How it was run: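 Cells seeded at 5,000 per well were treated with compounds over a concentration series and loaded with oleic acid (400 uM, as added). Lipid droplet fluorescence (488 nm excitation, 500-530 nm channel) was read by laser-scanning cytometry and normalized to 20 uM Triacsin C.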

[10] = molecular target: Ubiquitin carboxyl-terminal hydrolase 1 (Homo sapiens) (UniProt O94782); assay: Inhibitors of USP1/UAF1: Pilot qHTS (AID 504865);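 note: rhodamine fluorescence freed from ubiquitin-rhodamine substrate followed over time; top concentration of the series differs between compounds; % is set by controls: 0 for no effect and ±100 for the full control effect; nearly all actives have a fitted effect of over 35% in size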
Chain of Ubiquitin carboxyl-terminal hydrolase 1 (Homo sapiens) (O94782 whole entry, looked up): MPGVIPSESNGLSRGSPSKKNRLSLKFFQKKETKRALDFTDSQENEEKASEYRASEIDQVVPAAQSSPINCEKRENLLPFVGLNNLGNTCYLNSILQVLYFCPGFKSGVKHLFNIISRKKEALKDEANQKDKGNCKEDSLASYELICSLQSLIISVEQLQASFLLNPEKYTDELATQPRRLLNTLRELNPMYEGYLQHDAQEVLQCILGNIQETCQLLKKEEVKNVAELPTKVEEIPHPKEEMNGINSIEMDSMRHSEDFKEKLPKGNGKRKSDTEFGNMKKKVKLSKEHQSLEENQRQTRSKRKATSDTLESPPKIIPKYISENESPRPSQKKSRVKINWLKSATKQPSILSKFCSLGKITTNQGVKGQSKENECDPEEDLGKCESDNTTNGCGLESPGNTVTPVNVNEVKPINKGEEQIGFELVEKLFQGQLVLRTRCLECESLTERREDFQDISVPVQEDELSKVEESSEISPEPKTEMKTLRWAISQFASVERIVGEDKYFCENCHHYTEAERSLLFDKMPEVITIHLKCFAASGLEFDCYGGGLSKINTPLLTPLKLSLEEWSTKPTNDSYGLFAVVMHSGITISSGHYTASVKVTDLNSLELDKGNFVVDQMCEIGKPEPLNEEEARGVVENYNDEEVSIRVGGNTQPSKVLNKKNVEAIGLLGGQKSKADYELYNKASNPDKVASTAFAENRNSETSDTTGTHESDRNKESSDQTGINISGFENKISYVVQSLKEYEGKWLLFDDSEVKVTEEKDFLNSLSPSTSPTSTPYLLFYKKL
How it was run: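 Enzyme-free wells gave the negative control, while test wells held 1nM USP1/UAF1 preincubated with compound for 15 min at room temperature. Ub-Rho at 150nM final started the reaction, and fluorescence at 480/540 nm was recorded kinetically.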

[11] = molecular target: Luciferin 4-monooxygenase (Photinus pyralis) (UniProt P08659); assay: Biochemical firefly luciferase enzyme assay for NPC (AID 624030);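 note: purified P. pyralis luciferase at 10 nM with luciferin and ATP substrate; 0% = DMSO and -100% = full luciferase inhibition by PTC124 control; nearly all actives have a fitted effect of over 70% in size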
Chain of Luciferin 4-monooxygenase (Photinus pyralis) (P08659 whole entry, looked up): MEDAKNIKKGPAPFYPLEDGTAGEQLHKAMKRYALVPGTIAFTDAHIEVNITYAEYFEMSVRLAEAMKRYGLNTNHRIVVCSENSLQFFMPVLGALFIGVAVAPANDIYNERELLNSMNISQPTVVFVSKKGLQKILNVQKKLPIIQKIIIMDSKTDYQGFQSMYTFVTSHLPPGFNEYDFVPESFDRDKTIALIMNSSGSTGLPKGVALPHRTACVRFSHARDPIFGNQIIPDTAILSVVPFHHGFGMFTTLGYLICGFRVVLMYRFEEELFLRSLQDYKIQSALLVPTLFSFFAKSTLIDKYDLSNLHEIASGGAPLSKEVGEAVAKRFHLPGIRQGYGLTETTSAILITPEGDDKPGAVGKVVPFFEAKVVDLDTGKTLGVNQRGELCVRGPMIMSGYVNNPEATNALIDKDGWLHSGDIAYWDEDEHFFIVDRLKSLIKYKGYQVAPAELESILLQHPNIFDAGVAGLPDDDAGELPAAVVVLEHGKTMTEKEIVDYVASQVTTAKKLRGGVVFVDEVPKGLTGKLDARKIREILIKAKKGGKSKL
How it was run: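 Counter-screen for direct inhibition of the luciferase enzyme by approved-drug library compounds, run at 10 nM enzyme in 50 mM Tris acetate (final). Luminescence was read within 5 min of enzyme-buffer addition and normalized to PTC124 versus DMSO (0%).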

[12] = S16 Schwann cell viability assay (CellTiter-Glo assay) (AID 624031);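 note: native untransfected S16 rat Schwann cells; cellular ATP luminescence as a viability measure; plate controls were DMSO-treated cells for no effect and cell-free wells for full effect; nearly all actives have a fitted effect of over 70% in size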
How it was run: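 Parental S16 cells, 24 h compound, 37 °C. ATP-luminescence viability; DMSO = 0% activity, empty wells as reference; curves classified by fit quality and efficacy.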

[13] = S16 Schwann cell PMP22 intronic element beta-lactamase assay (AID 624044; calls by dose curve;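 note: 0% = DMSO and -100% = potassium clavulanate positive control; nearly all actives have a fitted effect of over 15% in size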)
How it was run: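 Beta-lactamase reporter under a PMP22 intronic regulatory element in stable S16 rat Schwann cells; 24 h compound exposure. 460 nm blue signal normalized between DMSO (0%) and potassium clavulanate, with 535 nm FRET tracking viability; curves classed by r2 and response.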

[14] = qHTS profiling for inhibitors of Plasmodium falciparum proliferation (AID 504749);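 note: 0% = DMSO vehicle and full inhibition = artemisinin control; nearly all actives have a fitted effect of over 60% in size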; details: P. falciparum in erythrocytes, SYBR Green DNA, 72 h, at 12.8 µM (top of the series)
How it was run: (§1)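 Quantitative HTS: compounds pinned into medium, infected erythrocytes added (0.3% parasitemia, 2.5% hematocrit), 72 h culture at 37 C under 5% CO2. Saponin/Triton lysis with SYBR Green I, overnight RT, then fluorescence read.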

C2A = assay: as above; details: P. falciparum in erythrocytes, SYBR Green DNA, 72 h; series mostly up to 12.8 µM
How it was run: as §1

CP217 = assay: as above; details: P. falciparum in erythrocytes, SYBR Green DNA, 72 h; series mostly up to 12.8 µM
How it was run: as §1

CP250 = assay: as above; details: P. falciparum in erythrocytes, SYBR Green DNA, 72 h; series mostly up to 12.8 µM
How it was run: as §1

JCK = assay: as above; details: P. falciparum in erythrocytes, SYBR Green DNA, 72 h; series mostly up to 12.8 µM
How it was run: as §1

SC27B = assay: as above; details: P. falciparum in erythrocytes, SYBR Green DNA, 72 h; series mostly up to 12.8 µM
How it was run: as §1

FAB9 = assay: as above; details: P. falciparum in erythrocytes, SYBR Green DNA, 72 h; series mostly up to 12.8 µM
How it was run: as §1

[15] = measured here: cell count channel max response
[16] = measured here: lipid channel max response

CN1CC[C@@]23c4ccccc4N[C@H]1[C@]21CCN(C)[C@@H]3Nc2ccccc21
inactive: outcome [1] | Potency [2] | activity change, negative = inhibition [3] -9.09% | outcome [4] | Potency [5] > 20.6 µM | Potency [6] > 20.6 µM | Potency [7] | outcome [8] | activity change, negative = inhibition [9] -2.36% | Potency [10]
-11.8%: max response [9, 16]
-9.01%: max response [9, 15]

Clc1cnccn1
8.49%: max response [9, 15]
10.5%: max response [9, 16]
inactive: outcome [1] | Potency [2] | activity change, negative = inhibition [3] -22.8% | outcome [4] | Potency [5] > 20.6 µM | Potency [6] > 20.6 µM | Potency [7] | outcome [8] | activity change, negative = inhibition [9] 2.5% | Potency [10]

CC[N+](CC)(CC)CC[C@](O)(c1ccccc1)C1CCCCC1
active: activity change, negative = inhibition [3] -68.8%
-17.2%: max response [9, 15]
-19.8%: max response [9, 16]
inactive: outcome [1] | Potency [2] | outcome [4] | Potency [5] > 20.6 µM | Potency [6] > 20.6 µM | Potency [7] | outcome [8] | activity change, negative = inhibition [9] -1.33% | Potency [10] | Potency [11] | outcome [12] | Potency [13] | activity, negative = inhibition ([14]; parasite line B) -24.4% | Potency (C2A) | Potency (CP217) | Potency (CP250) | Potency (JCK) | Potency (SC27B)

Nc1ccccc1S(N)(=O)=O
inactive: outcome [1] | Potency [2] | activity change, negative = inhibition [3] -3.4% | outcome [4] | Potency [5] > 20.6 µM | Potency [6] > 20.6 µM | Potency [7] | outcome [8] | activity change, negative = inhibition [9] -3% | Potency [10]
-21%: max response [9, 15]
-21.4%: max response [9, 16]

O=C1O[C@H](CN2CCOCC2)CN1/N=C\c1ccc([N+](=O)[O-])o1
-26.5%: max response [9, 16]
inactive: outcome [1] | Potency [2] | activity change, negative = inhibition [3] -16.1% | outcome [4] | Potency [5] > 20.6 µM | Potency [6] > 20.6 µM | Potency [7] | outcome [8] | activity change, negative = inhibition [9] -9.12% | Potency [11] | outcome [12] | Potency [13] | Potency (C2A) | Potency (CP217) | Potency (CP250) | Potency (FAB9) | Potency (JCK) | Potency (SC27B)
-19.2%: max response [9, 15]

O=C(Nc1ccccc1)OC[C@H](CN1CCCCC1)OC(=O)Nc1ccccc1
active: Potency [2] 12.6 µM
-11%: max response [9, 16]
inactive: outcome [1] | activity change, negative = inhibition [3] -6.24% | outcome [4] | Potency [5] > 20.6 µM | Potency [6] > 20.6 µM | Potency [7] | outcome [8] | activity change, negative = inhibition [9] -4.16% | Potency [11] | outcome [12] | Potency [13] | activity, negative = inhibition ([14]; parasite line A) -1.15% | activity, negative = inhibition ([14]; parasite line B) -2.24% | Potency (C2A) | Potency (CP217) | Potency (CP250) | Potency (FAB9) | Potency (JCK) | Potency (SC27B)
-5.88%: max response [9, 15]

Source: PubChem BioAssay (NCATS)
